According to PubChem BioAssay (Tox21):
Values joined by “and” are separate entries in the source; they are usually repeats but may differ in a detail not shown here. Equal entries are not always repeated. Results filed as inconclusive are left out. A call without a number means that no potency is given here. Some compounds were tested as several samples or in several runs, with calls that do not always agree. Active and inactive are the calls of the source. Unless noted, calls follow the shape of the dose curve; as a rule, active = well fitted curve in the direction sought with a large enough effect in the repeat runs; inconclusive = weak or mixed curves; inactive = no such curve, though single readings can be large; an effect the other way counts as inactive or inconclusive.

Columns and labels:
[1] = qHTS assay to test for compound auto fluorescence at 535 nm (green) in HEK293 cells (AID 720680)
[2] = qHTS assay to test for compound auto fluorescence at 460 nm (blue) in HEK293 cell free culture (AID 720681)
Summary of the method: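 Test compounds were pinned into cell-free culture medium (DMEM with 10% FBS) and fluorescence was read directly at Ex/Em 405/460 nm. Signals were expressed as fluorescence equivalents of triamterene, with DMSO vehicle as control.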

[3] = qHTS assay to test for compound auto fluorescence at 535 nm (green) in HEK293 cell free culture (AID 720682)
Summary of the method: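 Cell-free medium (DMEM, 10% FBS) receives compound or DMSO by pintool. Plate read directly at Ex 485/Em 535 nm. Signal converted to fluorescein equivalency.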

[4] = qHTS assay to test for compound auto fluorescence at 590 nm (red) in HepG2 cell free culture (AID 720684)
Summary of the method: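 Measured in medium alone (MEM containing 10% FBS) following pintool addition of compound; emission at 590 nm with 540 nm excitation, referenced to Rose Bengal sodium.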

[5] = qHTS assay to test for compound auto fluorescence at 460 nm (blue) in HepG2 cell free culture (AID 720685)
Summary of the method: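 Compound (23 nL) or DMSO pinned into cell-free MEM with 10% FBS; blue fluorescence read at 405/460 nm excitation/emission, expressed as auto-fluorescence equivalency to triamterene.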

[6] = qHTS assay to test for compound auto fluorescence at 535 nm (green) in HepG2 cell free culture (AID 720686)
[7] = qHTS assay to test for compound auto fluorescence at 460 nm (blue) in HepG2 cells (AID 720687)
Summary of the method: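 Cells (2,000/well in MEM with 10% FBS) attached overnight at 37 C, then were exposed to compound or DMSO for 1 hr at 37 C, 5% CO2. Fluorescence read at Ex/Em 405/460 nm, expressed as triamterene-equivalent signal.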

[8] = target: Glucocorticoid receptor (Homo sapiens) (UniProt P04150); assay: qHTS assay to identify small molecule agonists of the glucocorticoid receptor (GR) signaling pathway (AID 720691; active = well fitted activation curve with a large enough effect in the signal ratio in the repeat runs, not every such curve was filed as active; the % refers to the signal ratio)
Summary of the method: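 qHTS in GR-bla HeLa cells: 4 h settling at 37 C/5% CO2, 18 h compound incubation at 37 C, 2 h LiveBLAzer B/G FRET substrate at room temperature, fluorescence intensity measured.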

[9] = target: Glucocorticoid receptor (Homo sapiens) (UniProt P04150); assay: qHTS assay to identify small molecule antagonists of the glucocorticoid receptor (GR) signaling pathway (AID 720692; active = well fitted inhibition curve with a large enough effect in the signal ratio in the repeat runs, not every such curve was filed as active; the % refers to the signal ratio)
Summary of the method: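 Inhibition of glucocorticoid signalling is measured in HeLa cells with a GRE-controlled beta-lactamase reporter; cells are co-treated with compound and 5 nM dexamethasone (final) for 18 h before FRET substrate readout.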

[10] = qHTS assay to identify small molecule antagonists of the glucocorticoid receptor (GR) signaling pathway - cell viability counter screen (AID 720693); also: nearly all actives have a fitted effect of over 55% in size
[11] = qHTS assay for identifying genotoxic compounds that show differential cytotoxicity against isogenic chicken DT40 cell lines with known DNA damage response pathways - wild type cell line (AID 743012); also: nearly all actives have a fitted effect of over 60% in size; also: potency is read from the fitted curve at half-maximal effect
Summary of the method: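 First, wild type DT40 cells were plated at 300 per well and equilibrated about 0.5 h at 37 C/5% CO2. Next, compounds in DMSO were added and exposure lasted 40 h. Finally, CellTiter-Glo was added for 30 min at room temperature and luminescence recorded.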

[12] = qHTS assay for identifying genotoxic compounds that show differential cytotoxicity against isogenic chicken DT40 cell lines with known DNA damage response pathways - Rev3 mutant cell line (AID 743014); also: nearly all actives have a fitted effect of over 55% in size; also: potency is read from the fitted curve at half-maximal effect
[13] = qHTS assay for identifying genotoxic compounds that show differential cytotoxicity against isogenic chicken DT40 cell lines with known DNA damage response pathways - Rad54/Ku70 mutant cell line (AID 743015); also: nearly all actives have a fitted effect of over 60% in size; also: potency is read from the fitted curve at half-maximal effect
[14] = qHTS assay to identify small molecule antagonists of the androgen receptor (AR) signaling pathway - cell viability counter screen (AID 743033; also: nearly all actives have a fitted effect of over 45% in size; also: potency is read from the fitted curve at half-maximal effect)
[15] = qHTS assay to identify small molecule antagonists of the androgen receptor (AR) signaling pathway using the MDA cell line - cell viability counter screen (AID 743041; also: nearly all actives have a fitted effect of over 45% in size)
Summary of the method: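 Viability counter screen run alongside the AR antagonist reporter: cells seeded 5 h before compound, R1881 added, 16 h incubation at 37C without CO2, fluorescent CellTiter-Fluor signal quantified.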

[16] = target: Androgen receptor (Homo sapiens) (UniProt P10275); assay: qHTS assay to identify small molecule antagonists of the androgen receptor (AR) signaling pathway (AID 743035; active = well fitted inhibition curve with a large enough effect in the signal ratio in the repeat runs, not every such curve was filed as active; the % refers to the signal ratio)
Summary of the method: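 Beta-lactamase FRET read (2 h RT incubation with LiveBLAzer B/G) following 16 h of compound plus R1881 treatment of AR-UAS-bla HEK293 cells, which had been pre-incubated 4 h at 37C.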

[17] = target: Androgen receptor (Homo sapiens) (UniProt P10275); assay: qHTS assay to identify small molecule agonists of the androgen receptor (AR) signaling pathway (AID 743036; active = well fitted activation curve with a large enough effect in the signal ratio in the repeat runs, with a control signal flat, not every such curve was filed as active; the % refers to the signal ratio)
Summary of the method: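 AR-bla HEK293 cells, 2,000/well; 4 h preincubation 37C/5% CO2; compound (DMSO) 16 h at 37C; LiveBLAzer B/G FRET substrate 2 h RT; fluorescence intensity read-out.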

[18] = target: Androgen receptor (Homo sapiens) (UniProt P10275); assay: qHTS assay to identify small molecule agonists of the androgen receptor (AR) signaling pathway using the MDA cell line (AID 743040; also: nearly all actives have a fitted effect of over 20% in size); details: MDA-kb2 AR-luc cells, MMTV luciferase, 16 h, stronger effect = higher value
Summary of the method: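 Luminescence from ONE-Glo, read after 30 min at room temperature, reflects MMTV-driven luciferase in MDA-kb2 cells (AR- and GR-responsive). Treatment lasted 16 h at 37C, 0% CO2.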

[19] = target: Androgen receptor (Homo sapiens) (UniProt P10275); assay: qHTS assay to identify small molecule antagonists of the androgen receptor (AR) signaling pathway using the MDA cell line (AID 743042; also: nearly all actives have a fitted effect of over 55% in size)
Summary of the method: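 MDA-kb2 cells (human breast carcinoma, stably carrying an MMTV-luciferase reporter responsive to AR and GR) were plated at 3,000 cells/well and preincubated 5 hr at 37C, then given compound plus R1881 agonist for 16 h. ONE-Glo luminescence was read.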

Glucocorticoid receptor (Homo sapiens), sequence (P04150 whole entry, looked up): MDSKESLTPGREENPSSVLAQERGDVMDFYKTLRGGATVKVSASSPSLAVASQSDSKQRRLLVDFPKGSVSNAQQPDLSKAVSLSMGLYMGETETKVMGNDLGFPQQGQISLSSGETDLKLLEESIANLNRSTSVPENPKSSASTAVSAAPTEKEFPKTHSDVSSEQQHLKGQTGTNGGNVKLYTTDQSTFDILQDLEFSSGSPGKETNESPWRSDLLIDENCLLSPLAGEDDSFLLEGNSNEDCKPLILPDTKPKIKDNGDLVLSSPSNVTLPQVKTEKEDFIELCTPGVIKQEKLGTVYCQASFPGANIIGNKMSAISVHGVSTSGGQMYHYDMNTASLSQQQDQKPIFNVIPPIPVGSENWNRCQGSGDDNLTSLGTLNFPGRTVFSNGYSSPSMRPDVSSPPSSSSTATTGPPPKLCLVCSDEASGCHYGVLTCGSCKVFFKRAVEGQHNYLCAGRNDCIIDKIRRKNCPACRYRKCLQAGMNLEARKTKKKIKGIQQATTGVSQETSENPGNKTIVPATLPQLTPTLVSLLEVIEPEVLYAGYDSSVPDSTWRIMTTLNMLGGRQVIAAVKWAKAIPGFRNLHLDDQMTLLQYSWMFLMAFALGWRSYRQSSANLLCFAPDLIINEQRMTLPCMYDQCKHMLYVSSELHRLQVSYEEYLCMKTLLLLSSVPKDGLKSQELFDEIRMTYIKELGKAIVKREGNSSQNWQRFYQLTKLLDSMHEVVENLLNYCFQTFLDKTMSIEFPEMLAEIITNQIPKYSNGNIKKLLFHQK
Androgen receptor (Homo sapiens), sequence (P10275 whole entry, looked up): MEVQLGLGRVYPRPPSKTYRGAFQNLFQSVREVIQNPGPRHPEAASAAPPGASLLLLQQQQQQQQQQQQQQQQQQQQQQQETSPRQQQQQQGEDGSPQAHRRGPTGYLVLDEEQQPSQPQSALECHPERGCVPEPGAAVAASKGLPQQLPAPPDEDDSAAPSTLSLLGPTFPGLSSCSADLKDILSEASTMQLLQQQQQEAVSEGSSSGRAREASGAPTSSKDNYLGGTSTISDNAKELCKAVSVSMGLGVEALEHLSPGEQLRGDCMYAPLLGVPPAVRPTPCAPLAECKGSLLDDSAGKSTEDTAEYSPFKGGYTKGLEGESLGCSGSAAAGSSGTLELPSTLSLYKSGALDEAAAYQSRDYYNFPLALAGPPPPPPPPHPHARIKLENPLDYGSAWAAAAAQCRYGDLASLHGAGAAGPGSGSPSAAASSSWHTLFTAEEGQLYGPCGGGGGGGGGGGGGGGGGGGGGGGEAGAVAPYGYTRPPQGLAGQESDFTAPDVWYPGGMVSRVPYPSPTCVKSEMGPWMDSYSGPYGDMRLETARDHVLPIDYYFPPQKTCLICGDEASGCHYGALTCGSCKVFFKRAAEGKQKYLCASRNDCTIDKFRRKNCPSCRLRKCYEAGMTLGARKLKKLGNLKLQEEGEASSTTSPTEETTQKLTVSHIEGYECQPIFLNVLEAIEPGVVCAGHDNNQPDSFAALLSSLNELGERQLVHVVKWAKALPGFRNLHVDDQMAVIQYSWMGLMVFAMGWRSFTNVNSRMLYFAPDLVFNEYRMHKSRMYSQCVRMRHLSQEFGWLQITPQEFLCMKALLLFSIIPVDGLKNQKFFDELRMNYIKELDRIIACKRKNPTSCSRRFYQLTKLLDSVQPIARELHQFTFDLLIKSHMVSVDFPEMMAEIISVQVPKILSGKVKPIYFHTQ

SMILES | outcome [1] | Potency [2] | outcome [3] | outcome [4] | Potency [5] | outcome [6] | Potency [7] | outcome [8] | Potency [9] | Potency [10] | Potency [11] | Potency [12] | Potency [13] | Potency [14] | Potency [15] | Potency [16] | Potency [17] | activity change ([18]; at 70.3 µM (top of the series)) | Potency [19] | activity change ([18]; at 95 µM (top of the series))
NC1CCCCC1N (stereo not given) | inactive | inactive | inactive | inactive | inactive | inactive | inactive | inactive | inactive | inactive | inactive | inactive | inactive | inactive | inactive |  |  |  |  | 
CC(CN1c2ccccc2Sc2ccccc21)N(C)C (stereo not given) | inactive | inactive | inactive | inactive | inactive | inactive | inactive |  |  | inactive | 21.1 µM (active) and 55 µM (active) and 54.5 µM (active) | 26.6 µM (active) and 27.6 µM (active) and 24.3 µM (active) | 26.6 µM (active) and 30.9 µM (active) and 54.5 µM (active) | inactive and 44.1 µM (active) |  |  |  |  |  | 
O=[N+]([O-])c1ccccc1C(F)(F)F | inactive | inactive | inactive | inactive | inactive | inactive | inactive |  |  | inactive | inactive | inactive | inactive | inactive | inactive | inactive | inactive | 0.939% (inactive) and 0.0136% (inactive) | inactive | 
C1CCCNCC1 | inactive | inactive | inactive | inactive | inactive | inactive | inactive | inactive | inactive | inactive | inactive | inactive | inactive | inactive | inactive |  |  |  |  | 
OCCOCCOCCOCCOCCO | inactive | inactive | inactive | inactive | inactive | inactive | inactive |  |  | inactive | inactive | inactive and 24.3 µM (active) | inactive | inactive | inactive |  |  |  |  | 
COc1c2ccoc2cc2oc(=O)ccc12 | inactive | inactive | inactive | inactive | inactive | inactive | inactive | inactive | inactive | inactive | inactive | inactive | inactive | inactive | inactive |  |  |  |  | 
O=c1n(CCCN2CCN(c3cccc(Cl)c3)CC2)nc2ccccn12 | inactive | inactive | inactive | inactive | inactive | inactive | inactive |  |  | inactive | inactive and 54.5 µM (active) | inactive and 54.5 µM (active) | inactive and 43.3 µM (active) | inactive | inactive |  |  |  |  | 
O=[N+]([O-])c1cc(C(F)(F)F)ccc1Cl | inactive | inactive | inactive | inactive | inactive | inactive | inactive | inactive | inactive | inactive | inactive | inactive | inactive | inactive |  | inactive | inactive | -0.292% (inactive) | inactive | 5.79% (inactive)
COc1c(Cl)ccc(Cl)c1C(=O)O | inactive | inactive | inactive | inactive | inactive | inactive | inactive |  |  | inactive | inactive | inactive | inactive | inactive | inactive |  |  |  |  | 
Cc1cc(C)c(O)c(C)c1 | inactive | inactive | inactive | inactive | inactive | inactive | inactive | inactive | inactive | inactive | inactive | inactive | inactive | inactive | inactive |  |  |  |  | 
Cc1cc(C)cc(O)c1 | inactive | inactive | inactive | inactive | inactive | inactive | inactive | inactive | inactive | inactive | inactive | inactive | inactive | inactive | inactive |  |  |  |  | 
COc1ccccc1[N+](=O)[O-] | inactive | inactive | inactive | inactive | inactive | inactive | inactive |  |  | inactive | inactive | inactive | inactive | inactive | inactive |  |  |  |  | 
